# Assay results as given in PubChem BioAssay AID485317 (Broad Institute, 2010).
# Hit rate of the full screen: of about 290,000 compounds, about 11,000 (3.8%) were called active.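 How the source made its calls: active means mean replicate inhibition above about 79%, with every replicate also reaching it (limit read from the data); inconclusive means only one of the two criteria met; inactive means mean below limit and not every replicate reaching it.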 Only a selection was taken, and actives are over-represented in it overall.
# Target: FAD-linked sulfhydryl oxidase ALR (Homo sapiens) (UniProt P55789)
# Sequence (P55789 whole entry, looked up): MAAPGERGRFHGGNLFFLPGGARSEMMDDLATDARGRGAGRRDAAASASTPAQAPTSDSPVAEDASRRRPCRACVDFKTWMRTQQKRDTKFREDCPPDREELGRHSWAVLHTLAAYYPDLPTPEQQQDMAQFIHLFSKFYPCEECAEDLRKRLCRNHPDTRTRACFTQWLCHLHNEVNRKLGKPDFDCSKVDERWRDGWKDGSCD
# Test: inhibitors of human ALR sulfhydryl oxidase, primary screen, biochemical, H2O2 detection, HRP-luminol luminescence, single point (AID 485317)
# Conditions: purified ALR, DTT oxidation, active compounds read high, concentration not given here
row,Structure (SMILES),inhibition
1,Cc1cc(Cl)ccc1NNC(=O)c1snnc1C,98.9% (active)
2,COc1ccc(CNc2nc3c(c(=O)[nH]c(=O)n3C)n2Cc2ccccc2)cc1,-2.89% (inactive)
3,Cc1cccc(N=C2NC(=O)/C(=C/c3cn(C)c4ccccc34)S2)c1,-1.56% (inactive)
4,CC(C)(C)OC(=O)Nc1ccc([C@@H](NC(=O)OC(C)(C)C)C(=O)OC(C)(C)C)cc1,2.09% (inactive)
5,Cc1occc1C(=O)N/N=C/c1ccc(-c2cccc([N+](=O)[O-])c2)o1,-4.94% (inactive)
6,Cc1nn(-c2ccccc2)nc1C(=O)OCC(=O)N1CCCCC1C (centres undefined),0.513% (inactive)
7,Cc1ccc(SC(=O)COc2ccc(C)c(C)c2)cc1,98.5% (active)
8,OC(COCC1COc2ccccc2O1)CN1CCN(c2ccc(F)cc2)CC1 (centres undefined),81.2% (active)
9,COc1ccccc1N1CCN(CC(=O)Nc2ccnn2C2CCCC2)CC1,21.7% (inactive)
10,O=C(NC(=O)c1ccccc1)NC(=O)c1ccccc1,0.464% (inactive)
11,COc1cc(OC)nc(NC(=O)CCl)n1,6.07% (inactive)
12,COc1cccc(-c2nc(CS(=O)(=O)CC(=O)NCCc3ccc(OC)c(OC)c3)c(C)o2)c1,46.6% (inactive)
13,CCN(CC(=O)Nc1ccc(OC)cc1)C(=O)c1ccc(Cl)c(S(=O)(=O)N2CCCC2)c1,-0.437% (inactive)
14,COc1ccc(/C=C/C(=O)Nc2cccnc2)cc1OC,-0.926% (inactive)
15,CCCc1cc(=O)[nH]c(SCC(=O)c2c(N)n(CC(C)C)c(=O)n(C)c2=O)n1,-1.46% (inactive)
16,O=C(CN1CCOC1=O)N1CCCC(Nc2ccc(F)c(F)c2)C1 (centres undefined),12.5% (inactive)
17,COc1ccccc1S(=O)(=O)NCc1ccc(C(=O)N(C)Cc2ccc(F)cc2)cc1,-4.34% (inactive)
18,O=C(CCCN1C(=O)/C(=C\c2ccccc2)SC1=S)Nc1ccccc1O,1.84% (inactive)
19,COc1ccc2c(c1)C(=O)Nc1cc(Cl)ccc1N2,87.7% (active)
20,COc1ccc(C(CNC(=O)c2ccc(S(=O)(=O)Nc3ccccc3C)cc2)N2CCOCC2)cc1 (centres undefined),1.74% (inactive)
21,COC(=O)CNS(=O)(=O)c1ccc(Cc2ccc(S(=O)(=O)NCC(=O)OC)cc2)cc1,99.2% (active)
22,COCCN(Cc1ccccc1)C(=O)Cc1ccc(S(=O)(=O)N2CCOCC2)s1,2.09% (inactive)
23,CC(=O)Nc1ccc(S(=O)(=O)NCCC(=O)N2CCN(c3ccccc3Cl)CC2)cc1,0.296% (inactive)
24,CC(C)CN(C(=O)CSc1nncn1C)C1CCS(=O)(=O)C1 (centres undefined),0.148% (inactive)

row,Structure (SMILES),inhibition
1,COc1ccccc1OCCCCCCN1CCN(C)CC1,-12.6% (inactive)
2,CC(=O)c1ccc(NC(=O)c2sc3nc4n(c(=O)c3c2C)CCCCC4)cc1,-6.68% (inactive)
3,O=c1[nH]c(/C=C/c2cccc(Br)c2)nc2ccccc12,-2.23% (inactive)
4,Cn1nnnc1SCC(=O)Nc1sccc1C(N)=O,23.5% (inactive)
5,Nc1nc(SCC(=O)Nc2ccc(Cl)cc2C(F)(F)F)n[nH]1,0.457% (inactive)
6,CC(=O)c1cccc(OCC(=O)OCC(=O)Nc2cc(S(=O)(=O)N3CCCCC3)ccc2C)c1,-1.77% (inactive)
7,O=C(CSc1nnc(Nc2ccccc2)s1)Nc1cccnc1Cl,4.27% (inactive)
8,COc1ccc(C)cc1NC(=O)CSc1nc(SC)ns1,-1.75% (inactive)
9,C=CCn1c(CSc2nc3ccccc3s2)nnc1SCC(=O)NCc1ccco1,60.8% (inactive)
10,O=C(NNc1ncnc2c1cnn2-c1ccccc1)c1ccco1,-5.39% (inactive)
11,COc1ccc(OC)c(/C=C/C(=O)c2ccc3c(c2)OCO3)c1,3.84% (inactive)
12,CC(C)CN(C(=O)CSc1ncnc2sccc12)C1CCS(=O)(=O)C1 (centres undefined),5.3% (inactive)
13,O=C(CCOc1ccccc1)NCc1ccccc1,-6.56% (inactive)
14,Cc1cc(NC(=O)C(C)N2C(=O)c3ccccc3S2(=O)=O)no1 (centres undefined),3.27% (inactive)
15,C=CCn1c(SCc2csc(C)n2)nc2scc(-c3ccc(C)o3)c2c1=O,16.6% (inactive)
16,COc1ccc(NS(=O)(=O)c2ccc(F)cc2F)cn1,-5.33% (inactive)
17,Cc1cccc(C(=O)NNC(=O)c2cccc([N+](=O)[O-])c2)c1,2.77% (inactive)
18,C=CC[C@@H](CC(=O)N[C@@H](CO)Cc1ccccc1)C(=O)N[C@H](COC(=O)[C@H](CC=C)CC(=O)OC(C)(C)C)Cc1ccccc1,0.393% (inactive)
19,COc1ccc(NCCc2ccccn2)cc1,99.8% (active)
20,CCOc1ccc(NC(=O)CSc2nc3c(c(=O)n2-c2ccccc2OC)SCC3)cc1,93.4% (active)
21,COc1ccc(OCC(=O)N2CCN(C(=O)c3cccs3)CC2)cc1,-3.05% (inactive)
22,O=C(NCCN1CCOCC1)c1cccc(S(=O)(=O)Nc2ccc(F)cc2)c1,-5.52% (inactive)
23,C=CCn1c(=S)[nH]c2scc(-c3ccco3)c2c1=O,98.3% (active)
24,COc1ccccc1-c1sc2ccccc2c1-c1ccc(Br)nc1,-3.77% (inactive)

row,Structure (SMILES),inhibition
1,O=C(CN1C(=O)NC2(CCOc3ccccc32)C1=O)NCc1ccc(F)cc1 (centres undefined),-3.27% (inactive)
2,CCOC(=O)c1sc(NC(=O)CSc2nc(O)c(Cc3ccccc3)c(=O)[nH]2)nc1C,98.6% (active)
3,COc1ccc(N2CCN(CCNC(=O)CCN3C(=O)COc4ccccc43)CC2)cc1,80.3% (active)
4,Cc1ccc(CNC(=O)c2cc(-c3ccccc3C)n(CC3CC(c4cccc([N+](=O)[O-])c4)=NO3)n2)cc1 (centres undefined),-3.66% (inactive)
5,CCCCn1c(N)c(N(CC(C)C)C(=O)CN(C)S(=O)(=O)c2ccc(F)cc2)c(=O)[nH]c1=O,-15.2% (inactive)
6,O=C(NCCc1ccc(Cl)cc1)c1cccc(N2CCCC2=O)c1,2.63% (inactive)
7,CC(C)NC(=O)N1CCN(c2ccncc2S(=O)(=O)N2CCCCC2)CC1,-2.12% (inactive)
8,C/C(=N\Nc1nc2ccccc2[nH]1)c1cccs1,99% (active)
9,CCCNC(=O)c1ccc(N2CCC3(CC2)CC(c2cccc(Br)c2)=NO3)c(NC(=O)c2ccco2)c1,6.36% (inactive)
10,C=CCC[C@H](Cc1ccc(F)cc1)C(=O)OC[C@@H](NC(=O)[C@@H](CC=C)CC(=O)N[C@H](CO)Cc1ccccc1)C(C)(C)C,2.91% (inactive)
11,Cc1ccc(-c2nn(-c3ccc(F)cc3)cc2C(=O)NCC(c2cccs2)N2CCOCC2)cc1 (centres undefined),-3.7% (inactive)
12,Cc1cc(C)cc(OCC(=O)O/N=C(\N)Cc2ccc([N+](=O)[O-])cc2)c1,98.4% (active)
13,Cc1cc(Nc2ccccc2)n(CCC#N)n1,98.6% (active)
14,O=C(CSc1ncn[nH]1)N/N=C/c1ccc(F)cc1,-0.231% (inactive)
15,O=C(CNC(=O)c1cccnc1)N/N=C/c1cc(Br)c(O)c(Br)c1,43.1% (inactive)
16,COc1cc(/C=N/NC(=O)CCc2n[nH]c(=O)[nH]c2=O)ccc1O,99.3% (active)
17,COc1ccc(C(=O)NCC2CCCCC2)cc1S(=O)(=O)N1CCCC1,-2.78% (inactive)
18,O=S(=O)(ON(c1ccccc1)S(=O)(=O)c1ccccc1)c1ccccc1,-14.1% (inactive)
19,Nc1c(C(=O)Nc2ccc3c(c2)OCCO3)nnn1Cc1ccccc1,-23.5% (inactive)
20,O=C(CSc1nnc(-c2cccnc2)n1Cc1ccco1)c1ccc(Cl)cc1,54.6% (inactive)
21,CSCC[C@H](NC(=O)N1CCn2c1nc1ccccc12)C(=O)NCc1ccc2c(c1)OCO2,-4.75% (inactive)
22,Cn1cccc1C(=O)OCC(=O)NCCc1ccccc1,5.56% (inactive)
23,CCN(CC)CCCNC(=O)c1ccc2c(=O)n(Cc3ccc4c(c3)OCO4)c(=S)[nH]c2c1,95% (active)
24,Cc1noc(C)c1NC(=O)Nc1ccc2c(c1)C(=O)N([C@H](C)CO)C[C@H](C)[C@@H](CN(C)S(=O)(=O)c1cn(C)cn1)O2,-2.52% (inactive)

row,Structure (SMILES),inhibition
1,CC1CCCCC12NC(=O)N(CC(=O)N1CCN(c3ccccc3)CC1)C2=O (centres undefined),33.6% (inactive)
2,Cc1cc(C)c(C#N)c(SCC(=O)Nc2ccccc2)n1,-3.28% (inactive)
3,CSc1nsc(SCC(=O)Nc2cc(C(=O)O)ccc2C)n1,8.91% (inactive)
4,CCCCC(CC)CNC(=O)CCCCn1c(=O)[nH]c2ccsc2c1=O (centres undefined),-6.66% (inactive)
5,Cc1ccc(NC(=O)C2CC2)cc1S(=O)(=O)N1CCOCC1,-0.606% (inactive)
6,CCOC(=O)c1sc(NC(=O)C2CSC3(C)CCC(=O)N23)nc1C (centres undefined),-0.227% (inactive)
7,O=S(=O)(Nc1ccc2cn[nH]c2c1)c1ccccc1,-80.8% (inactive)
8,C[C@H]1CN([C@@H](C)CO)C(=O)Cc2cc(NC(=O)Cc3ccccc3)ccc2O[C@H]1CN(C)S(=O)(=O)c1cccs1,2.5% (inactive)
9,CCC(C)NC(=O)c1ccc(NC(=O)CC2SC(N3CCCCC3)=NC2=O)cc1 (centres undefined),-5.35% (inactive)
10,Cc1nc2ccccc2n1CC(=O)N/N=C/c1cccnc1,-8.97% (inactive)
11,O=C(NCC1CCCO1)c1cc2c([nH]c3ccccc32)c(-c2ccc(F)cc2)n1 (centres undefined),96.9% (active)
12,COc1ccc(C(=O)NC(Cc2ccc(OC(=O)c3ccc(OC)cc3)cc2)C(=O)O)cc1 (centres undefined),15.2% (inactive)
13,Cn1ccnc1SCC(=O)Nc1ccc2c(c1)OCCO2,47.8% (inactive)
14,COc1ccc(CCNC(=O)C(=O)NCC2CCCN2S(=O)(=O)c2cccs2)cc1OC (centres undefined),-2.42% (inactive)
15,Cc1cccc(N2CC(C(=O)Nc3ccccc3N3CCCC3)CC2=O)c1C (centres undefined),98.4% (active)
16,O=C(c1n[nH]c2c1CCC2)N1CCCC(Nc2cccc(F)c2)C1 (centres undefined),99.1% (active)
17,Cc1ccc(S(=O)(=O)N2CCN(C(=O)Cn3c(=O)cnc4ccccc43)CC2)c(C)c1,-23.6% (inactive)
18,O=C(CNC(=O)c1cccnc1)N/N=C/c1cccnc1,-3.02% (inactive)
19,CC[n+]1cc(C)ccc1/C=C/c1ccc(N(C)C)cc1,99.4% (active)
20,O=C(O)c1ccccc1C(=O)Nc1nc(-c2ccccc2)cs1,-5.73% (inactive)
21,O=C(COc1ccc(Cl)cc1)Nc1ccc2c(c1)OCO2,-11.8% (inactive)
22,CC1(c2ccccc2)NC(=O)N(CC(=O)N2CC(=O)Nc3ccccc32)C1=O (centres undefined),-7.27% (inactive)
